Many of the other results were omitted from the sample, so hits are more common in it than they were.
Tgondii IFNg – blocks Toxoplasma gondii growth in the presence of IFN-gamma; 3.8% of 69,000 active; activity change, negative = inhibition, % (no concentration beside the values); AID 1259416; Toxoplasma gondii growth in IFN-gamma-treated host cells; stronger effect = lower value; in the data active = activity change below about -70%, passing the limit was not always enough;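 also: host cells are HeLa cells infected with Toxoplasma gondii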
A number is an active result; - = inactive.

SMILES	Tgondii IFNg
CSc1sc(C(=O)N2CCc3ccccc32)cc1S(=O)(=O)C(C)C	-
CN(C)CCCN1c2ccccc2Sc2ccccc21	-
COc1ccc2c(c1)NC1(CCN(S(=O)(=O)c3cnn(C(F)F)c3C)CC1)c1cccn1-2	-
CCC1c2cccn2CCN1C(=O)c1cccc(NCc2cccnc2)c1C (configuration not stated)	-
C=C(C)Cc1c(C)nc(-c2ccc(Cl)cc2)nc1OC(=S)N(CC)CC	-98
COC[C@H](N)C(=O)N1CCC(Cc2nnc(SC)n2C)CC1	-
CC(C)CC#Cc1ccc([C@@H]2[C@H]3CN(C(=O)Nc4cc(F)ccc4F)CC(=O)N3[C@H]2CO)cc1	-
CCN1CCNC(=O)C1CC(=O)N1CCC(c2nn(C)c(=O)n2CC)CC1 (configuration not stated)	-
CCN1CC[C@@]2(C(=O)N(C)C)CCN(C(=O)Cc3ccccc3)CC[C@H]12	-
O=C(O)C1CC(=O)N(CCC2=CSC3=NCCCN23)C1 (configuration not stated)	-
COc1cc(C)ccc1-c1c(-c2ccccc2)ncn1CCNC(=O)C(C)C	-
Cc1cccc(CN(Cc2ccccc2)C(=O)c2ccc3nc(C(F)(F)F)[nH]c3c2)n1	-
O=C(Cn1ncc2c(N3CCCC3)ncnc21)Nc1ccc(OC(F)(F)F)cc1	-
CCC(C)NC(=O)c1c(O)c2cccnc2n(-c2ccc(OC)cc2)c1=O (configuration not stated)	-
COC(=O)c1cccc(-n2nnnc2SCC(=O)Nc2ccc(F)cc2)c1	-
CCOc1ccc(C(=O)NCCc2csc(-c3cccc(F)c3)n2)cc1OCC	-
Cc1csc(NC(=O)C(=O)N2CCOC3(CNCCOC3)C2)n1 (configuration not stated)	-
Cc1cc(C)nc(SCc2ccc(C(=O)Nc3nccs3)cc2)n1	-88
CNC(=O)c1ccc(CNC(=O)c2[nH]c3ccc(C)cc3c2C)o1	-108
CC(C)Cc1cc(C(=O)N2CCN(C)C(c3ccccc3)C2)nc(=O)[nH]1 (configuration not stated)	-
Cc1csc(-c2nccn2-c2ccc(-c3n[nH]c(C)n3)cc2)n1	-
COc1ccc(S(=O)(=O)N2CCC3(CC2)Nc2cc(OC)ccc2-n2cccc23)cc1	-
Cc1[nH]n(-c2ccccc2)c(=O)c1N=Nc1c(C)n(C)n(-c2ccccc2)c1=O	-92
O=C1N(Cc2cccnc2)C(=O)C2(CCN(Cc3cc4ccccc4o3)CC2)N1CCc1ccccc1	-85.9
CC/C=C/CC(=O)N(Cc1ccncc1)C(C)CC (configuration not stated)	-
SMILES	Tgondii IFNg
CCOc1ccc2nc(N3CCCN(Cc4ccc5ccccc5n4)CC3)nc(C)c2c1	-
Cc1ccc(C(=O)N2CCC3(CCC(COCC4CC4)N3C)CC2)cc1 (configuration not stated)	-
Cc1ccc(CC(=O)N2CCn3cc(Cn4cncn4)nc3C2)cc1	-74.4
Cc1nc(-c2cccc(F)c2)sc1CCNC(=O)C1CC1	-
CN1C(=O)c2cc(NC(=O)c3ccc(F)c(F)c3)ccc2OC[C@H]2O[C@H](CC(=O)N3CCCCC3)CC[C@H]21	-
COc1ccc(OCC(=O)NCCc2csc(-c3ccc(F)cc3)n2)cc1	-
O=C1Nc2cc(Cl)ccc2Oc2ccccc21	-
COc1ccc(-c2c(C)nc3ccc(Cl)cc3c2-c2ccccc2)cc1OC	-95
CCN1c2cc(C)ccc2-n2cccc2C12CCN(C(=O)NC(C)C(=O)OC)CC2 (configuration not stated)	-
O=C(N1CCC(n2cnc3cccnc32)CC1)N1c2ccccc2Sc2ccccc21	-
CC1(C)CC(=O)c2c(C(F)(F)F)nn(-c3ccc(C(N)=O)c(NC4CCC(OC(=O)CN)CC4)c3)c2C1 (configuration not stated)	-76
C[C@@H]1CN([C@@H](C)CO)C(=O)c2ccccc2-c2ccccc2CO[C@@H]1CN(C)C(=O)Nc1ccc(-c2ccccc2)cc1	-
O=C(NCCN1CCC(O)(c2cccc(F)c2)CC1)c1cccs1	-
c1cc(-c2cnn3cc(-c4ccc(OCCN5CCCCC5)cc4)cnc23)ccn1	-75
Cc1cccc(NC(=O)c2ccc3nnc(C4CN(S(C)(=O)=O)CCN4C)n3c2)c1 (configuration not stated)	-
CN1[C@H](C(=O)NCc2ccccn2)[C@@H](CO)[C@@H]2Cn3c(ccc(-c4ccc(F)cc4)c3=O)[C@@H]21	-
CCN1C(=O)CCc2cc(NS(=O)(=O)c3cccc(F)c3)ccc21	-
CC(C)(C(N)=O)c1ccc(-c2cc(N)nc3[nH]ccc23)cc1	-
O=C(c1ccc[nH]1)N1CCC2(CCC(=O)N2Cc2ccncc2)CC1	-
Cc1cccc(-c2nc(Cc3noc(-c4ccncc4)n3)c(C)o2)c1	-
COc1ccc2c(c1)NC1(CCN(S(=O)(=O)c3ccccc3)CC1)c1cccn1-2	-
O=C(Cn1ncc2c(N3CCCCC3)ncnc21)NCc1ccco1	-
Cc1scc(C(=O)N2CCc3c(nc[nH]c3=O)C2)c1-c1ccccc1	-
S=C(CCC(=S)Nc1ccc(Cl)cc1)Nc1ccc(Cl)cc1	-
Cn1ncc(CN2CCN(c3ncnc4ccccc34)CC2)c1C1CC1	-
SMILES	Tgondii IFNg
Cc1nc(N2CCCCC2)ncc1C(=O)N1CCN2CCN(C)C(=O)C2C1 (configuration not stated)	-
CC(C)CN1CCN(C(=O)c2cccc3[nH]cc(CN4CCCC4)c23)CC1	-
Oc1ccc(Cl)cc1C1=NC2(CCNCC2)NC(c2ccccc2O)C1 (configuration not stated)	-102
COc1cccc(-c2ccc3c(c2)[C@@H]2[C@@H](CCN2C(=O)c2ccccn2)[C@H](CO)N3)c1	-
CC(=O)Nc1cccc(-c2ccccc2-c2nnc(C)s2)c1	-
Cc1cc(SCc2ccc(C(=O)O)cc2)nc(SCc2ccc(Cl)cc2)n1	-
COc1cccc(N(Cc2nc(-c3cccc(Cl)c3)oc2C)S(=O)(=O)c2ccccc2)c1	-
COc1cc(NC(=O)NC2Cc3ccccc3C2)cc(OC)c1	-
Cc1[nH]c2ccc(CNC(=O)C3CC(=O)N(Cc4ccccn4)C3)cc2c1C (configuration not stated)	-
Cn1cnnc1Sc1nc2c(c(=O)n(C)c(=O)n2C)n1C	-
O=C(NC(=O)c1csc(-c2ccc(C(F)(F)F)cc2Cl)n1)Nc1ccc(F)cc1	-98
CCC(=O)Nc1ccc2c(c1)OC[C@H](C)N(Cc1ccccc1)C[C@H](C)[C@@H](OC)CN(C)C2=O	-
C/C=C/c1ccc([C@@H]2[C@H](CO)N(Cc3cncnc3)C23CN(C(=O)COC)C3)cc1	-
Cc1noc(C)c1CN1CCCC(c2nn(C)c(=O)n2-c2ccccc2)C1 (configuration not stated)	-
